This note sets out measurements from the supplement of paper PMC9177965.

Where “and” joins values, the source holds several entries; their conditions need not be identical. Equal entries are not always repeated.

The test relates to HT29 RNF43 G659fs (RNF43 659mut, CRISPR-edited). The test is described as follows: cell viability activity relative to DMSO (negative = inhibition); higher = more viable cells (less growth inhibition). The note with it: 5 µM; 96 h. The method, then:
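Broad Repurposing Library primary screen at a single dose of 5 uM. HT29 sg-Ctrl and HT29 RNF43 G659fs CRISPR-edited isogenic cells were seeded at 2500 cells/well in 384-well plates in duplicate and treated for 96 h. Viability was read by CellTiter-Glo and reported as % activity relative to DMSO, with MG132 as the positive control (negative = growth inhibition).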
Take `CCC1=C[C@@H]2CN(C1)Cc1c([nH]c3ccccc13)[C@@](C(=O)OC)(c1cc3c(cc1OC)N(C)[C@H]1[C@@](O)(C(=O)OC)[C@H](OC(C)=O)[C@]4(CC)C=CCN5CC[C@]31[C@@H]54)C2`: the cell viability activity is -62.4%.
Take `CC1(C)CC[C@]2(C(=O)O)CC[C@]3(C)[C@H](C(=O)C=C4[C@@]5(C)C=C(C#N)C(=O)C(C)(C)[C@@H]5CC[C@]43C)[C@@H]2C1`: the cell viability activity was -88.2%.
The same measure for `N=C(NCCCCCCNC(=N)NC(=N)Nc1ccc(Cl)cc1)NC(=N)Nc1ccc(Cl)cc1`: -45.1%; for `CN1CC[C@@H](c2c(O)cc(O)c3c(=O)cc(-c4ccccc4Cl)oc23)[C@@H]1CO`: -90.1%.
With `CC[C@@H]1C(=O)N(C)c2cnc(Nc3ccc(C(=O)N[C@H]4CC[C@H](N5CCN(CC6CC6)CC5)CC4)cc3OC)nc2N1C(C)C`, the cell viability activity was -66.4%.
On to `COC(=O)Nc1nc2cc(C(=O)c3ccccc3)ccc2[nH]1`, for which the cell viability activity is -58.1%.
With `CCCCCCCCCCCCCCCC[N+](C)(C)Cc1ccccc1`, the cell viability activity is -46.6%.
Turning to `CCN(CC)Cc1ccc2cc(COC(=O)Nc3ccc(C(=O)NO)cc3)ccc2c1`, the cell viability activity was -91.4%.
`C=CCCCCCCCCC(=O)O`: the cell viability activity was -66.5%.
Regarding `O=C(O)c1ccccc1-c1c2cc(I)c(=O)c(I)c-2oc2c(I)c(O)c(I)cc12`, the cell viability activity was -23%.
For `COc1cccc2c1C(=O)c1c(O)c3c(c(O)c1C2=O)C[C@@](O)(C(C)=O)C[C@@H]3O[C@H]1C[C@H](N)[C@H](O)[C@H](C)O1`, the cell viability activity was -97.7% and -94% and -93.6%.
To `COc1cc(OCc2cccc(-c3ccccc3)c2C)cc(OC)c1CN1CCCC[C@H]1C(=O)O` belongs -24.2%; to `COc1cccc(Nc2ncnn3ccc(CN4CC[C@@H](N)[C@H](O)C4)c23)c1`, -24%.
Consider `O=C(CCCCCN1C(=O)c2cccc3cccc(c23)C1=O)NO`, for which the cell viability activity was -79.1%.
With `N#CC1(c2ccc(NC(=O)c3cccnc3NCc3ccncc3)cc2)CCCC1`, the cell viability activity was -45.5%.
To `Clc1ccc(CSC(Cn2ccnc2)c2ccc(Cl)cc2Cl)cc1` (stereo not given) belongs -38.7%; to `CNC(=O)CN1CCC(Oc2cc3c(Nc4cccc(Cl)c4F)ncnc3cc2OC)CC1`, -41.9%.
For `CCNC(=O)Nc1ccc(-c2nc3c(c(N4CCOC[C@@H]4C)n2)CCN(C2COC2)C3)cc1`, the cell viability activity is -36.7%.
The same measure for `CN(C)c1ccc(C(=O)NCCCCCCC(=O)NO)cc1`: -84.4%; for `CC1(COc2ccc3c(c2)ncn3-c2ccc3cccc(N4CCC(N)CC4)c3n2)COC1`: -98.3%.
With `CC(C)c1cc(-c2n[nH]c(=O)n2-c2ccc3c(ccn3C)c2)c(O)cc1O`, the cell viability activity is -87.1%.
With `O=[N+]([O-])c1ccccc1S(=O)(=O)NCC1CCC(CNCC2CCc3ccccc3C2)CC1` (stereo not given), the cell viability activity was -63.8%.
`CC[C@@]1(O)C(=O)OCc2c1cc1n(c2=O)Cc2c-1nc1cc(F)c(C)c3c1c2[C@@H](N)CC3`: the cell viability activity was -91.7%.
For `Cc1cn([C@H]2C[C@H](N=[N+]=[N-])[C@@H](CO)O2)c(=O)[nH]c1=O`, the cell viability activity was -29%.
On to `CN1CCN(c2ccc3nc(-c4c(N)c5c(F)cccc5[nH]c4=O)[nH]c3c2)CC1`, for which the cell viability activity is -60.6%.
For `CC(C)(C)c1ccc(C(=O)CCCN2CCC(OC(c3ccccc3)c3ccccc3)CC2)cc1`, the cell viability activity is -79.7%.
Turning to `Clc1ccc(Cn2c(CN3CCCC3)nc3ccccc32)cc1`, the cell viability activity was -32.7%.
For the compound `COc1cc(-c2ncn(/C=C/C(=O)OC(C)C)n2)cc(C(F)(F)F)c1`, the cell viability activity is -69.7%.
Regarding `CC[C@@H]1C(=O)N(C)c2cnc(Nc3ccc(C(=O)NC4CCN(C)CC4)cc3OC)nc2N1C1CCCC1`, the cell viability activity was -83.2%.
As for `CCCCCCCC(=O)N[C@H](CN1CCCC1)[C@H](O)c1ccc2c(c1)OCCO2`, the cell viability activity was -40.1%.
Take `Cc1cc(C(=O)NOCCO)c(Nc2ccc(I)cc2F)n(C)c1=O`: the cell viability activity is -83.4%.
For `CN1C/C=C/CCOc2cccc(c2)-c2ccnc(n2)Nc2cccc(c2)C1`, the cell viability activity was -92.8%.
The same measure for `Cc1ccc(C(=O)N(CCCN)[C@@H](c2oc3cc(Cl)ccc3c(=O)c2Cc2ccccc2)C(C)C)cc1`: -63.6%.
In the case of `COc1ccc(-c2cc3nccn3c(Nc3ncccc3C(N)=O)n2)cc1OC`, the cell viability activity is -27.9%.
Turning to `C/C(=N\NC(=S)N1CCC1)c1ccccn1`, the cell viability activity was -82.2%.
With `COc1ccc2c(c1)c(C1=C(c3c[nH]c4ccccc34)C(=O)NC1=O)cn2CCCN(C)C`, the cell viability activity is -75.2%.
Consider `COc1cc([C@@H]2c3cc4c(cc3[C@@H](O[C@@H]3O[C@@H]5CO[C@@H](c6cccs6)O[C@H]5[C@H](O)[C@H]3O)[C@H]3COC(=O)[C@H]23)OCO4)cc(OC)c1O`, for which the cell viability activity was -84.4% and -59.9%.
To `COc1cc(NC(C)CCCN)c2ncccc2c1` (stereo not given) belongs -52.7%.
Regarding `O=C(NC1CCN(CCCCC2(C(=O)NCC(F)(F)F)c3ccccc3-c3ccccc32)CC1)c1ccccc1-c1ccc(C(F)(F)F)cc1`, the cell viability activity is -95.7%.
For `COc1ccc(-c2ccc3c(N4CCOC[C@@H]4C)nc(N4CCOC[C@@H]4C)nc3n2)cc1CO`, the cell viability activity is -71.9%.
